Rows were chosen to be rich in hits. Some 18% of all compounds tested hit in one or more screens of this group.
RORgamma inh: qHTS for inhibitors of ROR gamma transcriptional activity | Nuclear receptor ROR-gamma (Mus musculus), P51450 | Drosophila S2 Gal4-RORgamma UAS-luciferase reporter, 20 h | Potency, µM (titrated, usually from 53.6 µM), most hits filed as inhibitors | hit rate 5.4% among 310,000; further: nearly all actives have a fitted effect of over 60% in size
Target sequence (P51450 whole entry, looked up, the tested form may be a part): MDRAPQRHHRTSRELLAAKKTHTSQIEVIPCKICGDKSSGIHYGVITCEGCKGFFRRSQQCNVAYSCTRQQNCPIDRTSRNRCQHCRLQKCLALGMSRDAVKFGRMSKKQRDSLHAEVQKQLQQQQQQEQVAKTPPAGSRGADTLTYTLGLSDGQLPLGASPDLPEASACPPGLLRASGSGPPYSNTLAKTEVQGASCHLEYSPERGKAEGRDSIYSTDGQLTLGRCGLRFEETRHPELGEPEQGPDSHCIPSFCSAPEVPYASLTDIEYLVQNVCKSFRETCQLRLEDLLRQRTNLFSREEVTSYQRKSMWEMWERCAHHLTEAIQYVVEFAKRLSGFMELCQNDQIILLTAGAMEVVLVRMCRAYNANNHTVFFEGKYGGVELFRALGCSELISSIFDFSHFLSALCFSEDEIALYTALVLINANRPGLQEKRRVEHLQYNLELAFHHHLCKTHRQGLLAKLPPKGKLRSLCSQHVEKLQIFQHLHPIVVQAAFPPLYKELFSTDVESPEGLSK
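Read-out: Photinus luciferase luminescence; inhibitors lower reporter signal. Insect Schneider cells with Gal4-ROR gamma fusion under metallothionein promoter, UAS reporter; 700 uM final copper sulfate induction, 20 hr, ambient temperature.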
IL-1B inflam inh: qHTS for Inhibitors of Inflammasome Signaling: IL-1-beta AlphaLISA Primary Screen; AID 743279, 2014; hit rate 4.7% among 360,000; THP-1 LPS/ATP IL-1B secretion, AlphaLISA, 16 h; active compounds read low; activity change, % at 57.5 µM; in the data active means activity change below about -50%; inconclusive means mostly about -30% to -49%
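THP-1 cells pretreated 1 hr with compounds (up to 57.5 uM final), then stimulated with LPS (250 ng/mL final) plus ATP (1.25 mM final); secreted IL-1B measured by AlphaLISA after 16 hr, decreased signal indicating inhibition.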
Gal4-VP16 FLuc: VP16 counterscreen qHTS for inhibitors of ROR gamma transcriptional activity; Drosophila S2 Gal4-VP16 UAS-luciferase, luminescence, 20 h; Potency, µM (series often up to 53.6 µM), usual class: inhibitors; hit rate 3.5% among 310,000; AID 2546, 2010;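 further: Gal4-VP16 expression switched on by copper sulfate through the metallothionein promoter; nearly all actives have a fitted effect of over 50% in size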
DT40 TDP1 CPT: qHTS for Inhibitors of human tyrosyl-DNA phosphodiesterase 1 (TDP1): qHTS in cells in presence of CPT | chicken DT40 Tdp1-/-;hTDP1 cells + 20 nM CPT, ATP luminescence, 48 h | Potency, µM (top dose mostly 46.2 µM), hits mostly inhibitors | hit rate 12% among 420,000; further: nearly all actives have a fitted effect of over 55% in size
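Chicken DT40 Tdp1-/- cells stably complemented with human TDP1 were seeded at 400 cells/well in medium containing 20 nM camptothecin, exposed to pin-transferred compounds, and grown at 37 °C for at least 48 hr. Viability was read as ATP luminescence.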
LDHA inh: qHTS assay for inhibitors of human lactate dehydrogenase. hit rate 0.15% among 480,000. L-lactate dehydrogenase A chain (Homo sapiens), P00338. purified LDHA, NADH/diaphorase-resazurin fluorescence; active compounds read low. activity change, % (values are at about 110 or 230 µM). AID 1347041, 2019; in the data active means activity change below about -30%; inconclusive means mostly about -25% to -30%
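LDH5 2 nM; NADH 0.06 mM, pyruvate 0.2 mM; 200 mM Tris pH 7.4, EDTA, Tween-20; 5 min RT. Detection: diaphorase 0.133 mg/mL + resazurin 37 µM, fluorescence ex540/em590 at 0 and 20 min; normalized to enzyme-free and DMSO wells.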
TDP1 cell noCPT: qHTS for Inhibitors of human tyrosyl-DNA phosphodiesterase 1 (TDP1): qHTS in cells in absence of CPT | DT40 Tdp1-/- hTDP1 cells, no CPT, ATP luminescence, 48 h | Potency, µM (doses to about 46.2 µM), most hits filed as inhibitors | hit rate 15% among 420,000 | AID 686978, 2013; further: nearly all actives have a fitted effect of over 55% in size
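Chicken DT40 Tdp1-/- cells stably complemented with human TDP1 were seeded at 400 cells/well with DMSO in place of 20 nM camptothecin. After compound pinning, cells grew at least 48 hr at 37 °C; viability read by CellTiter-Glo luminescence.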
Numbers stand for hits; i = inactive; ? = inconclusive; nt = not tested or not shown; [ ] = dose if it differs, or a comment. Unless noted, the call rests on the fitted dose curve; in most records, active means well fitted curve in the direction sought with a large enough effect; inconclusive means small, poorly fitted or top-dose-only effect, or another doubt; inactive means no such curve, though single readings can be large; an effect the other way counts as inactive or inconclusive.

SMILES	RORgamma inh	IL-1B inflam inh	Gal4-VP16 FLuc	DT40 TDP1 CPT	LDHA inh	TDP1 cell noCPT
CC(C)c1ccc(/C=C/C(=O)Nc2ccc(Cl)cc2C(F)(F)F)cc1	nt	nt	nt	nt	i	nt
Cc1cccc(Nc2ncnc(N)c2[N+](=O)[O-])n1	i	i	i	9.2µM	i	16µM
Cc1ccc(-c2cc(C(=O)Nc3ccc(C#N)cc3)c3ccccc3n2)o1	nt	nt	nt	nt	i	nt
COc1ccc(-c2ccc(-c3cc(=O)oc4c(C(C)C)ccc(C)c34)cc2)cc1	i	i	i	23µM	i	21µM
COc1ccc(-c2nc(S(=O)(=O)c3ccccc3)c(N3CCC(C)CC3)o2)cc1	nt	nt	nt	20.6µM	i	11.6µM
CCOC(=O)c1cc(S(=O)(=O)N(C)CC(=O)Nc2ccc(F)c(Cl)c2)cn1C	nt	nt	nt	nt	i	nt
COc1ccc(C2c3ccc(O)cc3Oc3ncn4nc(-c5cccnc5)nc4c32)cc1OC (configuration not stated)	i	i	i	?	i	12µM
COc1ccc(Oc2ccc(CNc3ncccn3)cn2)cc1	nt	nt	nt	nt	i	nt
CN1CCN(C(=O)Cn2ncc3c4ccccc4n(Cc4ccc(F)cc4)c3c2=O)CC1	nt	nt	nt	15µM	i	7.3µM
CCN(CC)S(=O)(=O)c1ccc(S(=O)(=O)N2CCCC2c2cccn2C)cc1 (configuration not stated)	nt	nt	nt	nt	i	nt
c1ccc(-c2oc3ncnc(NCCCn4ccnc4)c3c2-c2ccccc2)cc1	22µM	-79	?	23µM	i	18µM
N[C@H](Cc1ccc(O)c(O)c1)C(=O)O	i[10 µM]	nt	i	nt	nt	nt
CC(O)Cn1c(N2CCN(c3ccccc3)CC2)nc2c1c(=O)[nH]c(=O)n2C (configuration not stated)	nt	nt	nt	nt	i	nt
COc1ccc(Nc2nc(NCC3CCCO3)c3ccccc3n2)c(OC)c1 (configuration not stated)	i	nt	i	16µM	i	15µM
Cn1c(=O)c2c(nc(Cl)n2Cc2ccccc2C#N)n(C)c1=O	nt	nt	nt	nt	i	nt
COCCn1c(=O)[nH]c(=O)c2c1nc(-c1ccc(-c3ccc(Cl)cc3[N+](=O)[O-])o1)n2Cc1ccccc1	?	i	?	16µM	i	23µM
COc1ccc(-c2n[nH]c3c2CN(C(=O)c2ccccc2)CC3)cc1	i	i	?	?	i	i
Cc1ccc(NC(=O)C2CCN(C(=O)c3sc4nc[nH]c(=O)c4c3C)CC2)cc1C	nt	nt	nt	nt	i	nt
Cc1ccc(NCc2nc3ccccc3n2CCOc2ccccc2C)cc1	nt	nt	nt	?	i	?
COc1ccccc1C(=O)N1CC(=O)Nc2ccc(C)cc2C1c1ccc(F)cc1 (configuration not stated)	i	i	i	i	i	i
NNc1nnc2c3cc(F)ccc3n(CCc3ccccc3)c2n1	?	i	i	?	i	16µM
Nc1cccc(Oc2cnccn2)c1	i	i	i	i	i	i
CC(C)C(c1nnnn1Cc1ccccc1)N1CCN(Cc2ccc3c(c2)OCO3)CC1 (configuration not stated)	i	?	i	?	i	?
CC1SC(=NC(=O)c2ccncc2)NC1=O (configuration not stated)	i	i	i	i	i	i
CN(C)c1ccc(NC(=O)Nc2ccc3c(c2)c(=O)n(C)n3Cc2ccc(Cl)cc2)cc1	nt	?	nt	?	i	?
SMILES	RORgamma inh	IL-1B inflam inh	Gal4-VP16 FLuc	DT40 TDP1 CPT	LDHA inh	TDP1 cell noCPT
CCCCN(CC)C(=O)C1CCCN(c2ncnc3onc(C)c23)C1 (configuration not stated)	nt	nt	nt	18µM	i	21µM
NS(=O)(=O)c1ccc(NC2=CC(=O)C(=O)c3ccccc32)cc1	10µM	-78	?	8.2µM	i	2.6µM
Cc1oc2cc(OC(=O)C3CC3)ccc2c(=O)c1-c1ccc(Cl)cc1	nt	nt	nt	nt	i	nt
Cc1cccnc1C(NC(=O)C1CCN(Cc2ccc(Oc3ccccc3)cc2)CC1)c1ccc(F)cc1 (configuration not stated)	nt	-66.8	nt	23.1µM	i	?
NC(c1csc(Nc2cc(Oc3ccccc3)ncn2)n1)c1ccccc1Cl (configuration not stated)	nt	-88.7	nt	?	i	?
CS(=O)(=O)Cc1cccc(C(=O)Oc2ccc(C34CC5CC(CC(C5)C3)C4)cc2)c1	nt	nt	nt	nt	i	nt
Cc1ccc2nc(NC(=O)CSc3nccn3Cc3ccc(F)cc3)sc2c1	nt	nt	nt	16.4µM	i	18.4µM
CNc1nc(Cl)c(SC)c(NCc2cccc(OC)c2)n1	i	i	i	?	i	23µM
CC(=O)c1cccc(NC(=O)c2c(C)nn(-c3ccccc3)c2Cl)c1	i	i	i	i	i	?
Cc1cc(C(=O)Nc2ccccc2C#N)cs1	nt	nt	nt	nt	i	nt
CCSc1ccccc1C(=O)Nc1ccc(-c2nc3ccccc3s2)c(O)c1	nt	nt	nt	9.2µM	i	13µM
CCCCC[C@H](C)N1C[C@@H](COCc2ccccc2)Oc2cc(N3CC[C@H](N(C)C)C3)ccc2S1(=O)=O	nt	-50	nt	?	i	?
CC(C)c1ccc(C(=O)NC(C)c2ccccc2F)cc1 (configuration not stated)	nt	nt	nt	nt	i	nt
CCN1CCC(NC(=O)C23CC4CC(CC(C4)C2)C3)CC1	nt	nt	nt	nt	i	nt
CCCCN1C2=NC(c3ccccc3)CN2c2ccccc21 (configuration not stated)	nt	i	nt	?	i	26µM
CNC(=O)c1ccc(NC(=O)c2ccc(C(C)(C)C)cc2)cc1	nt	nt	nt	nt	i	nt
CC(=O)c1ccccc1NC(=O)c1ccc2ccccc2n1	nt	nt	nt	nt	i	nt
O=C(NCc1nnc2n1CCN(Cc1cc(F)cc(F)c1)CC2)c1cccc(F)c1	nt	nt	nt	4.1µM	nt	4.6µM
COc1ccccc1Oc1ccc(N/C=C/C(=O)c2ccco2)cc1	?	-52	i[10 µM]	?	i	18µM
COc1ccc(N(C)S(=O)(=O)c2cccc(C(=O)Nc3ccc4c(c3)OCCO4)c2)cc1	i	i	i	16.4µM	i	14.6µM

Screening data from PubChem.
